Compound activity from PubChem BioAssay.
NPC1 prom act: activates the NPC1 promoter | 320,000 tested, 2.4% active | Potency, µM (series often up to 9.22 µM), usual class: activators | Huh7 NPC1 promoter luciferase reporter, 24 h; further: nearly all actives have a fitted effect of over 60% in size
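Luminescence read-out of NPC1 promoter-driven luciferase in stably transfected Huh7 cells; compounds delivered in DMSO and left 24 h at 37C, 5% CO2, qHTS titration format.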
Rab9 promoter act: activates the Rab9 promoter | AID 485297 | Potency, µM (titrated, usually from 9.22 µM), actives largely listed as activators | Huh7 Rab9 promoter-luciferase reporter, luminescence, 24 h | 320,000 tested, 2.8% active; further: nearly all actives have a fitted effect of over 60% in size
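Steps: seed 1500 Huh7 Rab9-luc cells per well, rest 2 h at 37 °C; add compound in DMSO; incubate 24 h; add luciferase reagent, 10 min ambient; read luminescence.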
KinaseGlo FLuc: blocks Kinase-Glo luciferase, a counter-screen artifact | Potency, µM (top dose mostly 38.3 µM), most hits filed as inhibitors | Q27757 | Kinase-Glo luciferase, ATP luminescence, 8 min | AID 1379 | 200,000 tested, 0.28% active; further: nearly all actives have a fitted effect of over 60% in size
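Inhibition of Kinase-Glo luciferase light generation was assessed at 10 uM ATP in pH 7.2 imidazole buffer, with luminescence measured after eight minutes at ambient temperature.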
ELG1 genotox: induces genotoxicity in HEK293T cells with luciferase-tagged ELG1 | HEK293T ELG1-luciferase reporter, luminescence, 16 h | Potency, µM (doses to about 46 µM), actives largely listed as activators | 330,000 tested, 1.3% active; further: nearly all actives have a fitted effect of over 60% in size
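16 hr compound incubation (37 °C, 5% CO2) of HEK293T cells carrying luciferase-tagged ELG1; luciferase then measured by ONE-Glo luminescence after 30 min at RT.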
SMN2 splice enh: enhancers of SMN2 splice variant expression | HEK293 SMN2-luciferase splicing reporter, luminescence, 30-36 h | AID 1458 | 210,000 tested, 2.8% active | Potency, µM (doses to about 46.1 µM), actives largely listed as activators; further: nearly all actives have a fitted effect of over 55% in size
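qHTS luciferase splicing reporter: luminescence rises when SMN2 exon 7 is included in transfected HEK293 cells. Compound exposure lasted 30-36 h at 37C, with 4.5 mM final sodium butyrate as control, followed by a ONE-Glo read.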
FLuc modulator: counter-screen for miR-21 project: firefly luciferase inhibitors or activators; purified FLuc, Km substrates, luminescence inhibition; Potency, µM (highest dose often 57.5 µM), actives largely listed as inhibitors; AID 588342; 360,000 tested, 6.9% active; P08659; further: nearly all actives have a fitted effect of over 55% in size
Target sequence (P08659 whole entry, looked up): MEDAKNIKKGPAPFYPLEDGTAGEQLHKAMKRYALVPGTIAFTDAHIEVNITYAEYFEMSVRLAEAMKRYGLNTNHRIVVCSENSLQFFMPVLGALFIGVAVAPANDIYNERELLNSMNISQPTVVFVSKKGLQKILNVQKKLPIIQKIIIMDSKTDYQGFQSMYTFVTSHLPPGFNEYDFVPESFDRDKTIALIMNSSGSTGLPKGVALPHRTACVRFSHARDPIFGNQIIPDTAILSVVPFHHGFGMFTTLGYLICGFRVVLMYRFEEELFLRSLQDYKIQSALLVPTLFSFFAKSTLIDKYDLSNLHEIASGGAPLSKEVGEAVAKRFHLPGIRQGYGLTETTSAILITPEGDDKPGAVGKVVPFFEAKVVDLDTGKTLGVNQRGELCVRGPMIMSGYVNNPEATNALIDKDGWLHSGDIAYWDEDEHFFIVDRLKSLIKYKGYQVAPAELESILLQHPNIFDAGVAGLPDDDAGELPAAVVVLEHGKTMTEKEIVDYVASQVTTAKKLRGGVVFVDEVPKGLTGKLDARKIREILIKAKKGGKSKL
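Purified P. pyralis luciferase, 10 nM final, with Km-level 10 uM D-luciferin and 10 uM ATP in 50 mM Tris acetate pH 7.5, 10 mM Mg acetate, 0.01% Tween-20, 0.05% BSA; 6-point qHTS titration about 60 µM downward; luminescence read.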
Numbers stand for hits; - = inactive; ? = inconclusive; . = no result given; [ ] = remark or other dose. Shown are actives, neighbours in structure and some others; about 7.3% of the full set was active somewhere. The call rests on the fitted dose curve; in most records, active means well fitted curve in the direction sought with a large enough effect; inconclusive means small, poorly fitted or top-dose-only effect, or another doubt; inactive means no such curve, though single readings can be large; an effect the other way counts as inactive or inconclusive.

SMILES | NPC1 prom act | Rab9 promoter act | KinaseGlo FLuc | ELG1 genotox | SMN2 splice enh | FLuc modulator
O=C(CCN1C(=O)S/C(=C\c2ccc(Cl)cc2)C1=O)Nc1ccc(C(=O)O)cc1 | - | - | . | - | . | 15.1µM
COc1ccc(NS(=O)(=O)NC(=O)c2c(C)n(C)c3ccccc23)cc1 | - | - | . | - | . | -
COc1ccc2nc3c(nc2c1)C(=O)c1ccccc1-3 | . | . | - | . | . | .
O=C(CC1CC2CCC1C2)OCC(=O)c1c[nH]c2ccccc12 (stereo not drawn) | - | - | - | - | - | 15µM
O=C(Nc1ccc(Cl)c(Cl)c1)N1CC=CCC1 | 2.5µM | 3.5µM | - | ? | ? | 12µM
CCOC(=O)N1CCN(C(=O)CSc2nnc(-c3ccc(C(C)(C)C)cc3)o2)CC1 | - | - | - | - | - | 3.4µM
Cc1cccc(C)c1NC(=S)N/N=C/c1ccc(C(=O)O)cc1 | - | - | . | - | . | -
CC1CCc2nc(NC(=O)C3CC3)sc2C1 (stereo not drawn) | ? | ? | - | - | ? | 24µM
CNC(=O)c1c(NC(=O)c2nc3ccccc3s2)sc2c1CCC2 | ? | 2µM | - | 4.6µM | 13µM | 5.4µM
Cc1ccc(C(=O)/C=C2\NCC(C)NC2=O)cc1 (stereo not drawn) | 0.32µM | 0.32µM | - | ? | - | 1.2µM
Cc1nc(C(C)NC(=O)c2cc(COc3ccc(F)c(F)c3)on2)cs1 (stereo not drawn) | - | - | . | - | . | -
COc1ccc(NC(=O)CSc2ccc(F)cc2)cc1S(=O)(=O)N1CCCCC1 | - | - | - | - | . | -
CCN(Cc1ccccc1)c1ccc(/C=C(\C#N)c2ccccn2)cc1 | 3.55µM | 1.41µM | . | ? | . | 7.57µM
C=CCn1c(SCC(=O)Nc2ccc(N3CCOCC3)cc2)nnc1-c1ccncc1 | - | - | . | - | . | ?
COc1cc(OC)cc(C(=O)Nc2ncn[nH]2)c1 | - | - | . | - | . | -
CCOC(=O)CCc1c(C)c2ccc(OCc3ccc([N+](=O)[O-])cc3)cc2oc1=O | - | - | - | - | - | -
Cc1ccc(C(=O)ONc2ccc(N=O)cc2)cc1 | - | - | 13µM | - | - | 0.03µM
CCc1cc2cc(C)cc(C)c2nc1SCC(=O)N1CCN(C(=O)c2ccco2)CC1 | - | - | - | - | - | -
O=C(NCCCn1ccnc1)C(=O)NCC1OCCN1S(=O)(=O)c1ccc2c(c1)OCCO2 (stereo not drawn) | - | - | . | - | . | -
Cc1c(/C=N\NC(=O)c2ccc(F)cc2)cnn1C | - | - | - | - | - | -
CC(=O)N(\C=C/C=C/C=C1\Sc2ccccc2C1=O)c1ccccc1 | - | - | - | - | - | 7.6µM
CC1=NN(c2ccccc2)C(=O)C1/C=C1/NC(=S)NC1=O (stereo not drawn) | - | - | . | - | . | 17µM
CN=c1scc(-c2ccc(Br)cc2)n1C | - | - | - | - | - | -
Cn1nc(-c2ccc(C(=O)O)cc2)c2ccccc2c1=O | - | - | - | - | - | -
Nc1c(C(=O)c2ccc(Br)cc2)oc2ccccc12 | - | - | - | - | ? | -
SMILES | NPC1 prom act | Rab9 promoter act | KinaseGlo FLuc | ELG1 genotox | SMN2 splice enh | FLuc modulator
N=C1C(c2nc3ccccc3[nH]2)=C(O)CN1c1ccc(F)cc1 | ? | - | - | ? | - | -
Cc1cc(NC(=O)c2ccc(F)cc2)n(-c2ccccn2)n1 | - | - | - | - | - | -
COc1cc(-c2cc3nc(C)c(C)c(=O)n3[nH]2)cc(OC)c1OC | - | - | - | - | - | -
Cc1cc(F)ccc1NC(=O)c1sc2nc(-c3cccs3)ccc2c1N | . | . | . | . | 10µM | -
CCC(=O)Nc1ccc2c(c1)Cc1cc(NC(=O)CC)ccc1-2 | - | ? | . | ? | . | -
O=C(O)c1cc(NN=Nc2cccc([N+](=O)[O-])c2)cc([N+](=O)[O-])c1 | - | - | . | - | . | ?
COc1cc(C)ccc1OCc1cc(C(=O)NCc2ccncc2)no1 | 2.8µM | 2µM | . | 18µM | . | 12µM
Cc1cc(C(=O)CN2C(=O)NC3(CCCc4sccc43)C2=O)c(C)n1-c1ccccc1 (stereo not drawn) | - | - | - | - | - | 17µM
COc1ccc(Cl)cc1NC(=O)CSc1nc(-c2ccccc2)c2ccccc2n1 | . | . | . | . | - | -
O=C(COC(=O)CC1CC2CCC1C2)NCc1ccc(F)cc1 (stereo not drawn) | . | . | . | - | . | .
COc1ccc2c(c1OC)C(=O)N(c1ccc(F)cc1)C2 | 2µM | 1.3µM | . | ? | . | 8.5µM
CCOc1cccc(/C=C/C(=O)O)c1 | - | - | - | - | - | -
COc1ccc(-c2cc(=O)c3c(O)c(OC)c(OC)c(OC)c3o2)cc1 | . | . | - | . | - | .
Cc1ccccc1N(CC(=O)NC1CCCC1)C(=O)c1oc(C(C)(C)C)cc1C | - | - | - | - | - | -
Cc1cc(/C=C(\C#N)C(=O)O)c(C)n1-c1ccc(Br)cc1 | - | - | . | - | . | 17µM
CCOC(=O)c1ccc(N=NN(C)C)cc1 | ? | ? | . | ? | . | 19µM
COc1ccc(-c2cc(C(=O)N3CCN(c4ccccc4)CC3)c3ccccc3n2)cc1 | - | - | - | - | - | 2.7µM
CCn1c(=O)sc2cc(NC(=O)c3cccc(OC)c3)ccc21 | . | . | . | . | - | ?
O=C(COc1ccccc1)Nc1nc2c(s1)CCCC2 | ? | ? | . | ? | . | 13.5µM
CCOC(=O)Cc1csc(NC(=O)Nc2ccc(Cl)cc2)n1 | - | - | . | - | . | 6.01µM
O=C(Nc1ccncc1)C1CCN(S(=O)(=O)c2ccccc2C(F)(F)F)CC1 | - | - | . | - | . | -
CCOc1ccc2nc(NC(=O)C3CCCN(S(=O)(=O)c4cccs4)C3)sc2c1 (stereo not drawn) | - | - | - | - | - | -
COc1cc(OC)cc(C(=O)Nc2ccc3nc4n(c(=O)c3c2)CCCC4)c1 | 2.8µM | ? | . | ? | . | ?
COC(=O)N/N=C/c1ccc(OCCSc2ccc(Cl)cc2)c(OC)c1 | - | - | - | - | - | -
Nc1nnc(-c2ccc(F)cc2)s1 | - | - | - | - | - | ?
CC1CCc2nc(NC(=O)C3COc4ccccc4O3)sc2C1 (stereo not drawn) | ? | ? | - | ? | - | 0.54µM
CCN1C(=O)c2ccc(C(=O)Nc3ccc4c(c3)OCO4)cc2C1=O | - | - | . | ? | . | 2.7µM
CSc1cccc(NC(=O)c2[nH]c(C)c(C(C)=O)c2C)c1 | ? | ? | . | 23µM | . | 17µM
